Tau fluor counter: counter-screen for tau fibril formation inhibitors; tau K18 P301L Alexa594 fluorescence, heparin fibrillization; actives 0.93% (n = 280,000); Potency, µM (highest dose often 57.7 µM), inactives show at the highest dose activity change, negative = decrease; also: nearly all actives have a fitted effect of over 55% in size
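Human K18 P301L tau (15 uM unlabeled plus 0.24 uM Alexa 594-labeled, final) in 100 mM sodium acetate pH 7 was mixed with compound and 20 uM heparin and incubated 6 hr at 37 C.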
Tau FP inhib: inhibitors of human tau fibril formation | P10636 | actives 0.39% (n = 280,000) | K18 P301L tau heparin fibrillization, Alexa594 FP, 6 h | AID 1468 | Potency, µM (series often up to 57.7 µM), without a hit: at the top dose activity, negative = inhibition, most hits filed as inhibitors; also: nearly all actives have a fitted effect of over 55% in size
Target sequence (P10636 561-689 P618L limits assumed): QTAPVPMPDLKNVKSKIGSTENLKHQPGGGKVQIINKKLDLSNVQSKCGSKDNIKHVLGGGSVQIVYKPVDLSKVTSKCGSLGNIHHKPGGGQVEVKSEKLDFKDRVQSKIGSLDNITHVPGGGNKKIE
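Steps: dispense K18 P301L tau (15 uM plus 0.24 uM Alexa 594 tracer, final) in pH 7 sodium acetate; add compound; add heparin (20 uM final); incubate 6 hr, 37 C; add ThT (30 uM final); after 1 hr ambient, read FP.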
TexasRed fluor: alters Texas Red total fluorescence, flagging assay interference; TRb/SRC2 Texas Red total fluorescence interference; Potency, µM (doses to about 106 µM), for inactives: at the top dose fluorescence change, negative = quenching; actives 0.29% (n = 280,000); active = well fitted curve in either direction with a large enough effect; inconclusive = small, poorly fitted or top-dose-only effect
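Flags fluorescent or light-absorbing compounds by total fluorescence, S + 2P, at 555 nm excitation and 632 nm emission. Mixture: 20 nM Texas Red SRC2 peptide, 0.6 uM human TRb LBD, 1 uM T3, 5% DMSO; compound exposure 5 h at ambient temperature.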
TRb SRC2 PPI: TRbeta-SRC2 interaction inhibition; P10828; TRbeta-SRC2 peptide binding, fluorescence polarization; receptor liganded with 1 µM T3; Potency, µM (top dose mostly 106 µM), for inactives: at the top dose activity change, negative = inhibition, most hits filed as inhibitors; actives 0.065% (n = 280,000);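 also: plate controls were bound peptide for no effect and peptide without receptor for full effect; nearly all actives have a fitted effect of over 50% in size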
Target sequence (P10828 whole entry, looked up): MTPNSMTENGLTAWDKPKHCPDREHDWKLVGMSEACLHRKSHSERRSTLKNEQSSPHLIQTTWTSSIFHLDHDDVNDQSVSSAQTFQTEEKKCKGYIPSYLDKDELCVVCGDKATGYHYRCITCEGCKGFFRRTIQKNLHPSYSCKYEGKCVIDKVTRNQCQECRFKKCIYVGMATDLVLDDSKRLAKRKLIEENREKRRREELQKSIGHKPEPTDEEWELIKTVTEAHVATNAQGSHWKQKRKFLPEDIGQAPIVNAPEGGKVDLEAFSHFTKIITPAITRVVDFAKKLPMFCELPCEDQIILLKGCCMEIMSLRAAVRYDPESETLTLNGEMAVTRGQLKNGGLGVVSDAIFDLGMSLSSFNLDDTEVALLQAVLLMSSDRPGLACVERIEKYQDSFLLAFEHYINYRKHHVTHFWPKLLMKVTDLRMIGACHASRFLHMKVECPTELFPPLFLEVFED
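Human TRb LBD (0.6 uM) plus Texas Red-labeled SRC2 peptide (20 nM), 1uM T3, 5% DMSO, 5 hr at ambient temperature. Decreased polarization (555/632 nm) flags inhibition; data normalized to free and bound peptide controls.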
Tau fibril ThT: tau fibrillization inhibition (ThT binding). actives 2.1% (n = 270,000). Potency, µM (highest dose often 57.4 µM), inactives show at the highest dose activity, negative = inhibition, actives largely listed as inhibitors. P10636. recombinant tau K18 P301L (four-repeat tau fragment), heparin-induced fibrillization, ThT fluorescence; also: nearly all actives have a fitted effect of over 55% in size
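Heparin-induced (20 uM) aggregation of recombinant human K18 P301L tau, 15 uM unlabeled with 0.24 uM labeled, pH 7 acetate buffer, 6 hr at 37 C with compound. Fibrils quantified by 30 uM ThT fluorescence after 1 hr ambient incubation.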
Numbers without * were called inactive; [ ] = dose if it differs, or a comment. In the library only some 3.1% were active in any assay of this set; here they are far more common. Unless noted, calls follow the shape of the dose curve; as a rule, active = well fitted curve in the direction sought with a large enough effect; inconclusive = small, poorly fitted or top-dose-only effect, or another doubt; inactive = no such curve, though single readings can be large; an effect the other way counts as inactive or inconclusive. Unless noted, % is scaled to controls: 0 for no effect and ±100 for the full control effect; potency is read from the fitted curve at half-maximal effect.

Screening O=C(Nc1ccc(F)cc1)Nc1csc2ccccc12 returned Tau fluor counter 8.91µM*[quencher], Tau FP inhib 1.6%, TexasRed fluor -4.5% and TRb SRC2 PPI -8.1%.
For COC(=O)c1cc2oc3ccccc3c2n1Cc1nc(-c2ccccc2Cl)oc1C the results were Tau fluor counter -19.2%, Tau FP inhib inconclusive, TexasRed fluor inconclusive, TRb SRC2 PPI 1.2% and Tau fibril ThT -8.9%.
`Oc1c(C=C2N=c3ccccc3=N2)sc(=S)n1C1CCCCC1` gave Tau fluor counter -8.9%, Tau FP inhib -0.6%, TexasRed fluor 5.4%, TRb SRC2 PPI -3.3% and Tau fibril ThT -10.1%.
For Nc1ccc(N)c([N+](=O)[O-])c1 the results were TexasRed fluor -6.6%[201 µM] and TRb SRC2 PPI 4.4%[201 µM].
For O=C(NCC(c1ccc2c(c1)OCO2)N1CCN(c2ccccc2)CC1)C(=O)Nc1cccc(F)c1 (stereo not given) the results were Tau fluor counter inconclusive, Tau FP inhib 4.1%, TexasRed fluor -6.5%, TRb SRC2 PPI 3.5% and Tau fibril ThT -7.4%.
For NS(=O)(=O)Nc1ccccc1Br the results were TexasRed fluor -0.9% and TRb SRC2 PPI 8.5%.
For O=C(Nc1ccc2nc(SCCOc3ccccc3Cl)sc2c1)c1cccs1 the results were Tau fluor counter inconclusive, Tau FP inhib 10µM*, TexasRed fluor 9.4%, TRb SRC2 PPI 7.3% and Tau fibril ThT 12.5%.
For COc1ccccc1C(=O)Nc1nc(-c2cccs2)c(NC(C)=O)s1 the results were Tau fluor counter -25.7%, Tau FP inhib inconclusive, TexasRed fluor -2.8%, TRb SRC2 PPI -13.6% and Tau fibril ThT -18.3%.
For CCC(C(=O)O)N1C(=O)/C(=C/C(C)=C/c2ccccc2)SC1=S (stereo not given) the results were Tau fluor counter -21.7%, Tau FP inhib -11.6%, TexasRed fluor -1.6%, TRb SRC2 PPI -5.4% and Tau fibril ThT 17.8µM*.
CSc1nc2ccc(Cl)cc2[nH]1 was read as Tau fluor counter -2.6%, Tau FP inhib -6.8%, TexasRed fluor -0.4%, TRb SRC2 PPI 2.2% and Tau fibril ThT -3.3%.
`N#C/C(=N\Nc1ccc(S(=O)(=O)N2CCCCCC2)cc1)C(N)=S` gave Tau fluor counter -19.4%, Tau FP inhib 6.1%, TexasRed fluor -8.6%, TRb SRC2 PPI -6.7% and Tau fibril ThT 14.1µM*.
Screening COCCNC(=O)CN1C(=O)c2cccnc2Oc2ccc(Cl)cc21 returned Tau fluor counter 4.1%, Tau FP inhib 0.6%, TexasRed fluor 3.7%, TRb SRC2 PPI 4.6% and Tau fibril ThT 1.0%.
For N#CC1=C(N)C(C#N)(C#N)[C@H](c2ccncc2)[C@H]2CC3(CC=C12)OCCO3 the results were Tau fluor counter 0.3%, Tau FP inhib -0.2%, TexasRed fluor 4.2%, TRb SRC2 PPI 2.3% and Tau fibril ThT -12.5%.
Cc1ccc(C(=O)Nc2ccccc2C(=O)O)cc1S(=O)(=O)N1CCCCCC1 was read as Tau fluor counter -4.8%, Tau FP inhib 5.4%, TexasRed fluor 9.0%, TRb SRC2 PPI 2.2% and Tau fibril ThT -4.7%.
`Cc1cc2ccccc2n1CCNC(=O)c1ccc(S(=O)(=O)N2CCCCC2)cc1` gave Tau fluor counter -21.1%, Tau FP inhib 5.2%, TexasRed fluor 44.7µM*[fluorescent], TRb SRC2 PPI -24.5% and Tau fibril ThT -6.8%.
Screening COc1ccc(Nc2nc3ccccc3nc2-n2nc(C)cc2C)cc1 returned Tau fluor counter inconclusive, Tau FP inhib 10.0%, TexasRed fluor 1.5%, TRb SRC2 PPI -8.4% and Tau fibril ThT -8.4%.
`O=C1COc2ccc(-c3cc(-c4ccccc4)c4c(n3)-c3ccccc3OC4)cc2N1` gave Tau fluor counter -13.6%, Tau FP inhib -8.6%, TexasRed fluor 2.8%, TRb SRC2 PPI 6.3% and Tau fibril ThT 7.4%.
Cc1nc(Nc2ccc(C(=O)O)cc2)nc(Nc2ccc(C(=O)O)cc2)c1[N+](=O)[O-] was read as Tau fluor counter -7.7%, Tau FP inhib 0.4%, TexasRed fluor -6.6%, TRb SRC2 PPI -4.6% and Tau fibril ThT inconclusive.
Screening O=[N+]([O-])c1ccc2[nH]c(O)c(N=NC(=S)Nc3cccnc3)c2c1 returned Tau fluor counter inconclusive, Tau FP inhib 12.2%, TexasRed fluor -24.2%, TRb SRC2 PPI -0.9% and Tau fibril ThT 2.24µM*.
`COc1ccc(F)cc1S(=O)(=O)NCCc1csc2nc(-c3cccc(C)c3)nn12` gave Tau fluor counter -27.9%, Tau FP inhib inconclusive, TexasRed fluor 0.5%, TRb SRC2 PPI -8.1% and Tau fibril ThT -4.2%.
`CCCC1Nc2ccc(C(=O)O)cc2C2C=CCC12` (stereo not given) gave Tau fluor counter inconclusive, Tau FP inhib inconclusive, TexasRed fluor 7.6%, TRb SRC2 PPI 3.2% and Tau fibril ThT 22.4µM*.
For O=C1NC(=S)S/C1=C\c1coc2ccc(O)cc2c1=O the results were Tau fluor counter -26.2%, Tau FP inhib -1.7%, TexasRed fluor -24.9%, TRb SRC2 PPI 19.1% and Tau fibril ThT 1.12µM*.
For CCc1ccc(NC(=O)N2CC=C(c3c[nH]c4ccccc34)CC2)cc1 the results were Tau fluor counter 12.6µM*[quencher], Tau FP inhib -0.9%, TexasRed fluor -12.2%, TRb SRC2 PPI -1.6% and Tau fibril ThT 7.08µM*.
For NSc1nc(N)c2nc(-c3ccccc3)c(-c3ccccc3)nc2n1 the results were Tau fluor counter -19.3%, Tau FP inhib inconclusive, TexasRed fluor -2.6%, TRb SRC2 PPI -5.7% and Tau fibril ThT 15.8µM*.
Cc1cc2ccccc2n1CCNC(=O)C(C)Oc1ccccc1 (stereo not given) was read as Tau fluor counter -6.0%, Tau FP inhib inconclusive, TexasRed fluor inconclusive, TRb SRC2 PPI 50.1µM* and Tau fibril ThT inconclusive.
`O=C(/C=C/c1ccco1)Nc1sc2c(c1C(=O)O)CCC2` gave Tau fluor counter -24.6%, Tau FP inhib -4.3%, TexasRed fluor -16.2%, TRb SRC2 PPI -6.4% and Tau fibril ThT inconclusive.
For CCOC(=O)c1cccc(NC(=O)N2CCC(CN3CCc4ccccc4C3)CC2)c1 the results were Tau fluor counter -6.2%, Tau FP inhib 0.6%, TexasRed fluor -6.6%, TRb SRC2 PPI 2.7% and Tau fibril ThT -5.0%.
`Cc1ccc(C)c(N(C)S(=O)(=O)c2ccc3[nH]cc(C(=O)NC4CCCC4)c(=O)c3c2)c1` gave Tau fluor counter inconclusive, Tau FP inhib 15.8µM*, TexasRed fluor 0.7%, TRb SRC2 PPI -8.1% and Tau fibril ThT 4.8%.
Screening Cc1[nH]n2c(=O)cc(-c3ccc(Cl)cc3)nc2c1-c1ccccc1 returned Tau fluor counter inconclusive, Tau FP inhib -1.7%, TexasRed fluor -18.1%, TRb SRC2 PPI 1.0% and Tau fibril ThT 14.1µM*.
